Source: ChEMBL document CHEMBL1961873, “Compounds: GSK PKIS; Assays: Nanosyn kinase panel” (2012)

Columns and labels:
[1] = molecular target: T1, Mitogen-activated protein kinase 12 (Homo sapiens) (UniProt P53778); conditions: at 1 µM;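 note: values are averaged p38gamma kinase inhibition readings, compounds tested at 1 µM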
T1 sequence (whole entry): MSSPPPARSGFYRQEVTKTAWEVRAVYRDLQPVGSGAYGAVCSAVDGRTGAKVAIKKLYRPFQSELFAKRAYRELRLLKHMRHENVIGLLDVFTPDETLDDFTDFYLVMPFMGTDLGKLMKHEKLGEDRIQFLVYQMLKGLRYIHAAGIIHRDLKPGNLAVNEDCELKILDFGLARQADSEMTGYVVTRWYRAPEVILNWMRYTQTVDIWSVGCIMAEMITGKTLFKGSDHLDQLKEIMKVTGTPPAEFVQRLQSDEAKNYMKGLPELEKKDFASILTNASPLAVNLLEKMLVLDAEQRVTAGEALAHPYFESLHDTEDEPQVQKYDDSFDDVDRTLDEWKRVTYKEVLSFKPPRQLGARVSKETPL

[2] = molecular target: SRSF protein kinase 1 (Homo sapiens) (UniProt Q96SB4); conditions: at 0.1 µM
Sequence of SRSF protein kinase 1 (Homo sapiens) (Q96SB4 whole entry, canonical isoform): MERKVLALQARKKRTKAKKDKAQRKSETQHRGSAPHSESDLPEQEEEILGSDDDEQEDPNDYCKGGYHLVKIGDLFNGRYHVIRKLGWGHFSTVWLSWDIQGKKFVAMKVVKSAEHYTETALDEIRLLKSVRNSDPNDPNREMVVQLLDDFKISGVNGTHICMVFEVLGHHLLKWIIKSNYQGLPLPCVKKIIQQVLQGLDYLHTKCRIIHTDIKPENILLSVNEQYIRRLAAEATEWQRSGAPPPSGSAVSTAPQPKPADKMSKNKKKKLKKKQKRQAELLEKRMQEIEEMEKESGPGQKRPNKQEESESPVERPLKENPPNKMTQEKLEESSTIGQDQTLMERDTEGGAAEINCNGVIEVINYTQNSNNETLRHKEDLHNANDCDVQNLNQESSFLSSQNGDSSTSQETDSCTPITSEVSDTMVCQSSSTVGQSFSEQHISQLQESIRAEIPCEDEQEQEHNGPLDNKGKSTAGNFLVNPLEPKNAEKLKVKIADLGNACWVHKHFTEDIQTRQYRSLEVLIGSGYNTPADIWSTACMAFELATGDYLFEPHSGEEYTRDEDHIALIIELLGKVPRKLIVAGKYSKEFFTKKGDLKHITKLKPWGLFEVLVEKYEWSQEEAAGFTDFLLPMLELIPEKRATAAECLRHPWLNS

[3] = molecular target: SRSF protein kinase 1 (Homo sapiens) (UniProt Q96SB4); conditions: at 1 µM
[4] = molecular target: Phosphatidylinositol 4,5-bisphosphate 3-kinase catalytic subunit alpha isoform (Homo sapiens) (UniProt P42336); conditions: at 0.1 µM
Sequence of Phosphatidylinositol 4,5-bisphosphate 3-kinase catalytic subunit alpha isoform (Homo sapiens) (P42336 whole entry, canonical isoform): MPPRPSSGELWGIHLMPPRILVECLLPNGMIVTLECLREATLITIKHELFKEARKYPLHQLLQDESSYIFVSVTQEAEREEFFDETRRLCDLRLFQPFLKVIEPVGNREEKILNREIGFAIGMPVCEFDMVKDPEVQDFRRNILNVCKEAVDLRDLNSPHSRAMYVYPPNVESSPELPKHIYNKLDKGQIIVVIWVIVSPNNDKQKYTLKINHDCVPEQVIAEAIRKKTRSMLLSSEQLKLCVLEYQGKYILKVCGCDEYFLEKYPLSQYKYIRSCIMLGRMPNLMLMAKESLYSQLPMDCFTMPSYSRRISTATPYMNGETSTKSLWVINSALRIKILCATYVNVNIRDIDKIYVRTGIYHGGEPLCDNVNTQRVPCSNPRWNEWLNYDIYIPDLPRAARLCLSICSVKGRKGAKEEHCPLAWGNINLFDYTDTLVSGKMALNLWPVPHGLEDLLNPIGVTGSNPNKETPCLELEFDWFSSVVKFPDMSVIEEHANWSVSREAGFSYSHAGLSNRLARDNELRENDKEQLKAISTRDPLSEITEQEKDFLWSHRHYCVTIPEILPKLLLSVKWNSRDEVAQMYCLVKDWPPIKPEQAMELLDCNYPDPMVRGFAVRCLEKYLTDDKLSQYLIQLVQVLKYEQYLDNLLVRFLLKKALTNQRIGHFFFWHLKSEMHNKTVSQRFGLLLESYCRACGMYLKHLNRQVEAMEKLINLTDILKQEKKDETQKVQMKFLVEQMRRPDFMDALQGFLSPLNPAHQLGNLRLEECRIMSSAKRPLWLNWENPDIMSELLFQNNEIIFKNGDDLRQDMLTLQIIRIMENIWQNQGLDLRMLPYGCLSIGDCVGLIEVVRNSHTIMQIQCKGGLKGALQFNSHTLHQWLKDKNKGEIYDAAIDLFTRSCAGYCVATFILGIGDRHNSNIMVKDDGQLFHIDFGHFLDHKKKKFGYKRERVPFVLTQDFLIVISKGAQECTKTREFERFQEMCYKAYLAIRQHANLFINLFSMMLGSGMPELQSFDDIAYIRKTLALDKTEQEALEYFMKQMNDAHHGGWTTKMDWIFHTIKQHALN

[5] = molecular target: Phosphatidylinositol 4,5-bisphosphate 3-kinase catalytic subunit alpha isoform (Homo sapiens) (UniProt P42336); conditions: at 1 µM
[6] = molecular target: T2, Phosphatidylinositol 4,5-bisphosphate 3-kinase catalytic subunit delta isoform (Homo sapiens) (UniProt O00329); conditions: at 0.1 µM
T2 sequence (whole entry): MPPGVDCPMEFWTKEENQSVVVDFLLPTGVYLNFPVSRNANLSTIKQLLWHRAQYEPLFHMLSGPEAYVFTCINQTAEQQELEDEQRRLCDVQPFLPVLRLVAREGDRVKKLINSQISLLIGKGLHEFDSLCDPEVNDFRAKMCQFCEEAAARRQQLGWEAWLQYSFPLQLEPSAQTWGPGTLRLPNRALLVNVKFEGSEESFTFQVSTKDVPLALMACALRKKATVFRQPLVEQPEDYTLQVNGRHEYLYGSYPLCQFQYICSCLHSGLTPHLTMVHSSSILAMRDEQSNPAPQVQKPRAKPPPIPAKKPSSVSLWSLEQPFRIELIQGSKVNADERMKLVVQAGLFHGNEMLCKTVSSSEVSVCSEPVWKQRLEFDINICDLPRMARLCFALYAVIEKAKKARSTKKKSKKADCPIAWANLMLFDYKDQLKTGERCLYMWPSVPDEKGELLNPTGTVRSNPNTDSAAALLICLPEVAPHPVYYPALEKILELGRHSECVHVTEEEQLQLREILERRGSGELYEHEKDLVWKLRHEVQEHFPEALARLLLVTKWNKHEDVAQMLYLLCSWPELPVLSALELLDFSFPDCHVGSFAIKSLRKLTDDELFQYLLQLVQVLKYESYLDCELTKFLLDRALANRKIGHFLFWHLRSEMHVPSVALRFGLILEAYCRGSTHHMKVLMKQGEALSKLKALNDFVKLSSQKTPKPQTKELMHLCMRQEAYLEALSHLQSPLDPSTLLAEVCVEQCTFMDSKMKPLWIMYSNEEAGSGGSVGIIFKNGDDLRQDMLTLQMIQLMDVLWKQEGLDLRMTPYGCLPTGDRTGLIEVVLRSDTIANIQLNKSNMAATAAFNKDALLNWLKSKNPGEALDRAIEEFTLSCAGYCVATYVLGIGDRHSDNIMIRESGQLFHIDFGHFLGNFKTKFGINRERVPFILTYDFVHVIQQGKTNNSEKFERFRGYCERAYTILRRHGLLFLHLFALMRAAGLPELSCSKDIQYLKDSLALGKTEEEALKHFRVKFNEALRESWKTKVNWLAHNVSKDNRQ

[7] = molecular target: T2, Phosphatidylinositol 4,5-bisphosphate 3-kinase catalytic subunit delta isoform (Homo sapiens); conditions: at 1 µM
[8] = molecular target: Phosphatidylinositol 4-kinase beta (Homo sapiens) (UniProt Q9UBF8); conditions: at 0.1 µM
Sequence of Phosphatidylinositol 4-kinase beta (Homo sapiens) (Q9UBF8 2-816 limits assumed): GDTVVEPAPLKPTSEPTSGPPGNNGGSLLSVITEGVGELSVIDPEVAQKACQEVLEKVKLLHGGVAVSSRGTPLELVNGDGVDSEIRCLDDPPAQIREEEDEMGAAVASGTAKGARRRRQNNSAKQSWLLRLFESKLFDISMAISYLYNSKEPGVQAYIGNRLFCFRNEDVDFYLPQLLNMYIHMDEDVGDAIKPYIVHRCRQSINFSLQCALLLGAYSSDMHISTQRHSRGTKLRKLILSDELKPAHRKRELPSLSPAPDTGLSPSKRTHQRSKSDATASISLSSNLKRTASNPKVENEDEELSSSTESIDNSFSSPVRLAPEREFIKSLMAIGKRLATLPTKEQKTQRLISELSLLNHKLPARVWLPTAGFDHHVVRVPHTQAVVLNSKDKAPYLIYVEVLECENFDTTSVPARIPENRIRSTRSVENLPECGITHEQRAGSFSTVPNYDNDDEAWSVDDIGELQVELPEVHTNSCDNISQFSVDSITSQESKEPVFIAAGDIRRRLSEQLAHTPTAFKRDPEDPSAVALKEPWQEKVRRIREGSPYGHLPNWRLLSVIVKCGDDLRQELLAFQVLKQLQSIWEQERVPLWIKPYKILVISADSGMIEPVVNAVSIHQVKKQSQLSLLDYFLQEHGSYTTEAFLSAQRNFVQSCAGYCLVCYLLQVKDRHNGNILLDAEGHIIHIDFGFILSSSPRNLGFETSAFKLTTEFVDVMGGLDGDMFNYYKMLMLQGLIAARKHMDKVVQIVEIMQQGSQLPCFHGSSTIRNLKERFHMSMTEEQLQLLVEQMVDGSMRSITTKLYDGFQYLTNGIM

[9] = molecular target: Phosphatidylinositol 4-kinase beta (Homo sapiens) (UniProt Q9UBF8); conditions: at 1 µM
[10] = molecular target: Sphingosine kinase 1 (Homo sapiens) (UniProt Q9NYA1); conditions: at 0.1 µM
Sequence of Sphingosine kinase 1 (Homo sapiens) (Q9NYA1 whole entry): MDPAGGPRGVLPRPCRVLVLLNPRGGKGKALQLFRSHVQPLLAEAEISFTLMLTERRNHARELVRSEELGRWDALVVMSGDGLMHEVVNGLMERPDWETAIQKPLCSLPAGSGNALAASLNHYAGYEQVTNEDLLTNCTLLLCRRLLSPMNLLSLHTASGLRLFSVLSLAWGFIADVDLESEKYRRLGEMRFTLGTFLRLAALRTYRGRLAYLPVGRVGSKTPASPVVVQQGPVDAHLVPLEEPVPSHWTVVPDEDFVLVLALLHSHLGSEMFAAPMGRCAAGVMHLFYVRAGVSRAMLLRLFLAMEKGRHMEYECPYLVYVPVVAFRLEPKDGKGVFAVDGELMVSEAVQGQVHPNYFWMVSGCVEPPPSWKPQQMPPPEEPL

[11] = molecular target: Sphingosine kinase 1 (Homo sapiens) (UniProt Q9NYA1); conditions: at 1 µM
[12] = molecular target: T3, Sphingosine kinase 2 (Homo sapiens) (UniProt Q9NRA0); conditions: at 0.1 µM
T3 sequence (whole entry): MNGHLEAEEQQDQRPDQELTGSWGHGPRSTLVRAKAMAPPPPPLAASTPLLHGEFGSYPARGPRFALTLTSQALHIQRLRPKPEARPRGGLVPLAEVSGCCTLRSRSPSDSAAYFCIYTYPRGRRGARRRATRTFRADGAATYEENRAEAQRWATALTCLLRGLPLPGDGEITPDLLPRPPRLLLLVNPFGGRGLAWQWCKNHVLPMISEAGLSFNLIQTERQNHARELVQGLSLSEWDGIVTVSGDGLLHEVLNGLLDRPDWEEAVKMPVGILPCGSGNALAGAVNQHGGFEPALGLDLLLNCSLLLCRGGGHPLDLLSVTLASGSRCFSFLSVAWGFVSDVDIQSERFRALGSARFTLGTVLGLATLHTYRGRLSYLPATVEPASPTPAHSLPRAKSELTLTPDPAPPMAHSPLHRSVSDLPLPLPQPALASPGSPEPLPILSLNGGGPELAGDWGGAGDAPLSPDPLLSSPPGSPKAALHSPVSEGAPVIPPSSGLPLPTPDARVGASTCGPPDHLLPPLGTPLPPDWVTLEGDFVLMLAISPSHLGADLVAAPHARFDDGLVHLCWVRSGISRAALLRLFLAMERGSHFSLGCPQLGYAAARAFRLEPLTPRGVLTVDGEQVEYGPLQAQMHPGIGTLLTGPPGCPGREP

[13] = molecular target: T3, Sphingosine kinase 2 (Homo sapiens); conditions: at 1 µM
[14] = molecular target: Casein kinase II subunit alpha (Homo sapiens) (UniProt P68400); conditions: at 0.1 µM
Sequence of Casein kinase II subunit alpha (Homo sapiens) (P68400 whole entry, looked up): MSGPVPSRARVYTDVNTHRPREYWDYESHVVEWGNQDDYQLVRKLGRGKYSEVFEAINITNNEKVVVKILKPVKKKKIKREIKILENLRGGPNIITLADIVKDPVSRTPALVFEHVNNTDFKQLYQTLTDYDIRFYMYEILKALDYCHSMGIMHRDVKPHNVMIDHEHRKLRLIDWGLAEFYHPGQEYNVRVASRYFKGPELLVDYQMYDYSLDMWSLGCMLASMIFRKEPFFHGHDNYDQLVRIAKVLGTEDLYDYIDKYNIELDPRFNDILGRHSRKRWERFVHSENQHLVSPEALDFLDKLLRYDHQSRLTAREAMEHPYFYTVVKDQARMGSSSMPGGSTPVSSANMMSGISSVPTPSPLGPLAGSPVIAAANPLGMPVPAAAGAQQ

[15] = molecular target: Casein kinase II subunit alpha (Homo sapiens) (UniProt P68400); conditions: at 1 µM
[16] = molecular target: T4, Inhibitor of nuclear factor kappa-B kinase subunit alpha (Homo sapiens) (UniProt O15111); conditions: at 0.1 µM
T4 sequence (whole entry): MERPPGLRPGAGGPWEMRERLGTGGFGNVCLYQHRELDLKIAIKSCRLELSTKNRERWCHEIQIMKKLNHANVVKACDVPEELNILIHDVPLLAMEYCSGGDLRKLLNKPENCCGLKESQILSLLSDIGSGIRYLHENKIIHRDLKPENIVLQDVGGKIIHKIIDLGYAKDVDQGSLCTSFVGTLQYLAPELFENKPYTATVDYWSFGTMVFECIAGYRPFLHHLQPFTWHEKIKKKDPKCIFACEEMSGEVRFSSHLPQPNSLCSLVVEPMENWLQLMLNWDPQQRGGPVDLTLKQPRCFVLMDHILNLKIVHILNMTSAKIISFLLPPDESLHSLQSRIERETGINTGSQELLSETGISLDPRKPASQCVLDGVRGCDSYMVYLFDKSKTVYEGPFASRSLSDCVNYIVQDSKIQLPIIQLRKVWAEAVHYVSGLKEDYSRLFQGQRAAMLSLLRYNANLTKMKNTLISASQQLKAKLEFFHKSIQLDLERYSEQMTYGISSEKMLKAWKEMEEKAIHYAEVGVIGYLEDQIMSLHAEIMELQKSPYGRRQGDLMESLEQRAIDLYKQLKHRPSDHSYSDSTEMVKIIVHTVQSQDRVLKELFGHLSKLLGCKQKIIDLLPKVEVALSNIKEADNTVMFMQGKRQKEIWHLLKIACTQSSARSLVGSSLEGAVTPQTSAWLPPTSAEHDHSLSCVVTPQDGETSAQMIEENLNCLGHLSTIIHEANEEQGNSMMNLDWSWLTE

[17] = molecular target: T4, Inhibitor of nuclear factor kappa-B kinase subunit alpha (Homo sapiens); conditions: at 1 µM
[18] = molecular target: T5, Inhibitor of nuclear factor kappa-B kinase subunit beta (Homo sapiens) (UniProt O14920); conditions: at 0.1 µM
T5 sequence (whole entry): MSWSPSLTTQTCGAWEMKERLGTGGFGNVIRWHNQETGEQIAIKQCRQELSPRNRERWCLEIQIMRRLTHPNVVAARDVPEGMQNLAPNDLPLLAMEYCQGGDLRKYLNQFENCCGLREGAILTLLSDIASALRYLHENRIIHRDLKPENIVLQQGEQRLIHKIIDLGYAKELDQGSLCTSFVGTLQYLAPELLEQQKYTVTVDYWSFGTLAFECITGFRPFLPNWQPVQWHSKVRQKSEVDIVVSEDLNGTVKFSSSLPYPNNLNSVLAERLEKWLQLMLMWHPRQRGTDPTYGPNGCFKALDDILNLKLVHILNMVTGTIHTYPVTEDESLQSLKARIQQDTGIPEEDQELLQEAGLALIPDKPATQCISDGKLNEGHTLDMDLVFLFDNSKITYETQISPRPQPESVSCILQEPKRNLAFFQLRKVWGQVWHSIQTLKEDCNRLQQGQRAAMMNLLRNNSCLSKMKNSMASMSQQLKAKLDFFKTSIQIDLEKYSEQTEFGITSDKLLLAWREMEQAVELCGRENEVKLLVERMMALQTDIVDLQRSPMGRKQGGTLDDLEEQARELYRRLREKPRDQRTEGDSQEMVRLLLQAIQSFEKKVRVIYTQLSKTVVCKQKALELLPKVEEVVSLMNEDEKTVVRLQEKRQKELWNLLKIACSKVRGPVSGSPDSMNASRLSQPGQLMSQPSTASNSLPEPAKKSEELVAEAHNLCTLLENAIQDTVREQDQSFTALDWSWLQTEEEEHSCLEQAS

[19] = molecular target: T5, Inhibitor of nuclear factor kappa-B kinase subunit beta (Homo sapiens); conditions: at 1 µM
[20] = molecular target: T6, Inhibitor of nuclear factor kappa-B kinase subunit epsilon (Homo sapiens) (UniProt Q14164); conditions: at 0.1 µM;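 note: mean inhibition of IKKε reported, from the GSK PKIS dataset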
T6 sequence (whole entry): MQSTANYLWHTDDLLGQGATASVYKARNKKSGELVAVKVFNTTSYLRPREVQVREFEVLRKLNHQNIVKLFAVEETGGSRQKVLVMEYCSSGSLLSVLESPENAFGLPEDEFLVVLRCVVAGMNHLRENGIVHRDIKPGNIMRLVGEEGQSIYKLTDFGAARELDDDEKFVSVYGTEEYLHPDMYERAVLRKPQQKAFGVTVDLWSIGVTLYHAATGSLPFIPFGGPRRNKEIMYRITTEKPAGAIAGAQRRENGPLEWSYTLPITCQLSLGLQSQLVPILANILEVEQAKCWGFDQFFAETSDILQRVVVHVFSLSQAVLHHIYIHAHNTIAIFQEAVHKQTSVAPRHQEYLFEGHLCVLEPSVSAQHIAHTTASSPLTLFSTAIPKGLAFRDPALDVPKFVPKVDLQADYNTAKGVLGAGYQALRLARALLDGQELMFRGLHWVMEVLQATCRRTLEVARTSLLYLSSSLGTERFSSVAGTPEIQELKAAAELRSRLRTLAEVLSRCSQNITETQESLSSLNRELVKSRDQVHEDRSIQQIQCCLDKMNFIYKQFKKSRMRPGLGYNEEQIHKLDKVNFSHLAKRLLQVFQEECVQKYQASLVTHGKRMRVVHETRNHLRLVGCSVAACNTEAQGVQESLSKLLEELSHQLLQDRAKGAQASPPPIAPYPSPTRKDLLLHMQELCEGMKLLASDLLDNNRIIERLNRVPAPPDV

| Structure (SMILES) | inhibition [1] | inhibition [2] | inhibition [3] | inhibition [4] | inhibition [5] | inhibition [6] | inhibition [7] | inhibition [8] | inhibition [9] | inhibition [10] | inhibition [11] | inhibition [12] | inhibition [13] | inhibition [14] | inhibition [15] | inhibition [16] | inhibition [17] | inhibition [18] | inhibition [19] | inhibition [20] |
| --- | --- | --- | --- | --- | --- | --- | --- | --- | --- | --- | --- | --- | --- | --- | --- | --- | --- | --- | --- | --- |
| COC(=O)c1sc(-n2cnc3cc(OC)c(OC)cc32)cc1OCc1ccccc1C(F)(F)F | 2.9% | -3.05% | -6.39% | 4.25% | 4.16% | 2.55% | 4.61% | -0.98% | -2.56% | -3.91% | 1.91% | 0.14% | -2.19% | 0.66% | -0.18% | 3.9% | 5.32% | 5.59% | 4.11% | 3.88% |
| COc1cc2ncn(-c3cc(OCc4ccccc4C(F)(F)F)c(C(=O)N(C)C)s3)c2cc1OC | 0.94% | -1.25% | -2.46% | 0.78% | 1.16% | 0.51% | 2.3% | 2.07% | 0.96% | 2.3% | -3.72% | 0.13% | -2.18% | -0.24% | 2.74% | 5.36% | 2.95% | -0.51% | 0.42% | 0.86% |
| FC(F)(F)c1cccc(-c2nn3ncccc3c2-c2ccnc(Nc3ccc4c(c3)OCCO4)n2)c1 | 2.93% | -2.68% | -5.33% | 1.87% | 3.02% | 1.36% | 4% | -4.9% | 3.59% | -1.16% | 1.14% | 0.13% | -0.65% | 0.21% | -1.98% | 3.23% | 0.65% | 2.71% | 0.36% | 2.48% |
